Results taken from PubChem BioAssay (NCI).
About 83,000 compounds went through this panel and 20% of them were active in at least one assay; those are over-represented in the sample as a whole.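 Step 1: grow cells in 96-well plates. Step 2: add test compound at a single concentration. Step 3: incubate 48 h. Step 4: record percent growth.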 The source made the active and inactive calls. How the source made its calls: active means growth percent below 10; inactive means the rest.

Key:
Assay in all cases: NCI-60 one-dose screen, 48 h (100 = growth as untreated, 0 = no growth, -100 = all killed)
Details in all cases: 10 µM unless noted
DU-145 prostate = system: DU-145 prostate
K-562 leukemia = system: K-562 leukemia
MALME-3M melanoma = system: MALME-3M melanoma
MDA-MB-231 breast = system: MDA-MB-231 breast
RXF 393 renal = system: RXF 393 renal
SF-268 CNS = system: SF-268 CNS
SF-295 CNS = system: SF-295 CNS
SF-539 CNS = system: SF-539 CNS
UACC-257 melanoma = system: UACC-257 melanoma
M14 melanoma = system: M14 melanoma

Measured: growth

COc1ccc2nc(-c3ccc(Cl)cc3)cc(C(=O)N3N=C(c4ccc(N)cc4)CC3c3ccccc3)c2c1 (stereo not given)
inactive: DU-145 prostate 55% | K-562 leukemia 17.5% | MALME-3M melanoma 62.5% | MDA-MB-231 breast 83.8% | RXF 393 renal 35.3% | SF-268 CNS 48.3% | SF-295 CNS 24.2% | SF-539 CNS 43.4% | UACC-257 melanoma 67.1% | M14 melanoma 38.9%

COc1ccc(C(=O)c2cc(OC)c(C)c(OC)c2)cc1OC(=O)CCl
inactive: DU-145 prostate 12.7% | MALME-3M melanoma 69.2% | MDA-MB-231 breast 30.3% | RXF 393 renal 18.4% | SF-268 CNS 44.9% | SF-295 CNS 17.6% | UACC-257 melanoma 60.3%
active: K-562 leukemia 9.2% | SF-539 CNS -7.95% | M14 melanoma 6%

CC(C)NS(=O)(=O)c1cccc(-c2ccc3c(=O)n(CCCN)c4c(c3c2)C(=O)c2ccccc2-4)c1
inactive: DU-145 prostate 107% | K-562 leukemia 88.3% | MALME-3M melanoma 118% | MDA-MB-231 breast 108% | RXF 393 renal 109% | SF-268 CNS 98.2% | SF-295 CNS 104% | SF-539 CNS 104% | UACC-257 melanoma 110% | M14 melanoma 115%

CN1C(=O)c2cc(Cl)nc3c(NC(=O)c4cccc(Cl)c4)c(Cl)c(NC(=O)c4cccc(Cl)c4)c1c23
active: DU-145 prostate 4.2% | K-562 leukemia -43.3% | MALME-3M melanoma -56.1% | MDA-MB-231 breast -40.2% | RXF 393 renal -88.9% | SF-268 CNS 3.08% | SF-539 CNS 9.56% | UACC-257 melanoma -49.3% | M14 melanoma -21.1%
inactive: SF-295 CNS 88.1%

Oc1ccc(CNNc2ccnc3c(O)cccc23)c2cccnc12
active: K-562 leukemia 9.71%
inactive: DU-145 prostate 43.4% | MALME-3M melanoma 66.7% | MDA-MB-231 breast 37.4% | RXF 393 renal 59.6% | SF-268 CNS 37.6% | SF-295 CNS 17.7% | SF-539 CNS 32.2% | UACC-257 melanoma 38.3% | M14 melanoma 30.9%

C/C(=C\c1cnc(C)s1)[C@@H]1C[C@@H]2O[C@@H]2CCC[C@H](C)[C@H](O)[C@@H](C)C(=O)C(C)(C)[C@@H](O)CC(=O)O1
active: DU-145 prostate 2.1% | SF-295 CNS 7.05% | SF-539 CNS 7.63%
inactive: K-562 leukemia 11.8% | MALME-3M melanoma 54.6% | MDA-MB-231 breast 41.3% | RXF 393 renal 18.1% | SF-268 CNS 51.7% | UACC-257 melanoma 76.1% | M14 melanoma 22.1%

COc1ccc(C(=S)c2cc(OC)c(OC)c(OC)c2)cc1OC(=O)CCl
active: DU-145 prostate 9.36% | SF-539 CNS 9.83%
inactive: K-562 leukemia 10.2% | MALME-3M melanoma 74.2% | MDA-MB-231 breast 32.9% | RXF 393 renal 44.7% | SF-268 CNS 39.3% | SF-295 CNS 14.7% | UACC-257 melanoma 56.7% | M14 melanoma 12.6%

Cc1ccc(C2=N[C@H]3CCC[C@@H]3N(c3ccccc3)C(C(Cl)Cl)=N2)cc1
inactive: DU-145 prostate 101% | K-562 leukemia 94.9% | MALME-3M melanoma 95% | MDA-MB-231 breast 117% | RXF 393 renal 83.2% | SF-268 CNS 94.6% | SF-295 CNS 91.7% | SF-539 CNS 105% | UACC-257 melanoma 110% | M14 melanoma 91.9%

COc1ccc2oc(=O)cc(-c3c(C#N)c(N)n4nc(N)c(C#N)c4c3C#N)c2c1
inactive: DU-145 prostate 106% | K-562 leukemia 86.4% | MALME-3M melanoma 77.4% | MDA-MB-231 breast 104% | RXF 393 renal 100% | SF-268 CNS 89.9% | SF-295 CNS 103% | SF-539 CNS 98.2% | UACC-257 melanoma 107% | M14 melanoma 111%

O=C(CSC(=S)N1CCCCC1)Nc1ccccc1
inactive: DU-145 prostate 106% | K-562 leukemia 90.2% | MALME-3M melanoma 101% | MDA-MB-231 breast 103% | RXF 393 renal 110% | SF-268 CNS 93.3% | SF-295 CNS 103% | SF-539 CNS 101% | UACC-257 melanoma 92.4% | M14 melanoma 98.6%

Nc1ccccc1NS(=O)(=O)c1ccc(Cl)cc1
inactive: DU-145 prostate 94.2% | K-562 leukemia 95.9% | MALME-3M melanoma 87.5% | MDA-MB-231 breast 98.2% | RXF 393 renal 115% | SF-268 CNS 93.5% | SF-295 CNS 101% | SF-539 CNS 95.6% | UACC-257 melanoma 98.4% | M14 melanoma 97.1%

CCCCn1c(=O)c(/C=C/C(=O)/C=C/c2cc3ccccc3n(CCCC)c2=O)cc2ccccc21
active: DU-145 prostate -7.95% | K-562 leukemia 3.37% | MALME-3M melanoma 8.02% | MDA-MB-231 breast -18.8% | RXF 393 renal -89.9% | SF-268 CNS 7.91% | SF-295 CNS 3.65% | SF-539 CNS -7.12% | UACC-257 melanoma -24% | M14 melanoma -29.9%

O=c1[nH]c2ccccc2cc1-c1nc2ccc(Cl)cc2[nH]1
active: SF-295 CNS -7.79%
inactive: DU-145 prostate 38.2% | K-562 leukemia 13.7% | MALME-3M melanoma 61.7% | MDA-MB-231 breast 44.9% | RXF 393 renal 63% | SF-268 CNS 50.7% | SF-539 CNS 49% | UACC-257 melanoma 91.5% | M14 melanoma 40.8%

O=C(O)c1cn(C2CC2)c2cc(N3CCN(C(=O)CSc4nnc(-c5ccc(Cl)cc5)n4-c4ccccc4)CC3)c(F)cc2c1=O
inactive: DU-145 prostate 108% | K-562 leukemia 96.1% | MALME-3M melanoma 114% | MDA-MB-231 breast 106% | RXF 393 renal 113% | SF-268 CNS 103% | SF-295 CNS 107% | SF-539 CNS 105% | UACC-257 melanoma 96.4% | M14 melanoma 109%
